Assay [1] can be described thus: qHTS profiling of the MIPE4 collection as inhibitors of Plasmodium falciparum (3D7) proliferation (AID 743344).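 Note: scaled between DMSO vehicle wells and 0.29 µM artemisinin as full inhibition.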 Particulars: P. falciparum 3D7 in erythrocytes, SYBR Green DNA fluorescence, 72 h; at 28.5 µM unless noted. In outline: (§1)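 Parasite DNA was quantified by SYBR Green I fluorescence (ex 485, em 535 nm) after overnight lysis in saponin/Triton buffer at room temperature. Cultures at 0.3% parasitemia and 2.5% hematocrit were first exposed to compound for 72 h at 37 C; signals were normalised to artemisinin (0.29 uM) and vehicle wells.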
For orientation: In qHTS, concentration-response curves come from the screen itself.

Assay [2] in a line: qHTS profiling of the MIPE4 collection as inhibitors of Plasmodium falciparum (DD2) proliferation (Rep 2) (AID 743346). Particulars: P. falciparum Dd2 in erythrocytes, SYBR Green DNA, 72 h; at 28.5 µM unless noted. Put shortly: as §1
A short description of assay [3]: qHTS profiling of the MIPE4 collection as inhibitors of Plasmodium falciparum (HB3) proliferation (AID 743347).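 Note: plate controls were DMSO vehicle wells for no effect and artemisinin wells for full effect.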 As to conditions: P. falciparum HB3 in erythrocytes, SYBR Green DNA, 72 h; at 28.5 µM unless noted. Put shortly: as §1
Assay [4] in a line: High-throughput drug toxicity screening in the BPDCN cell line Gen2.2 (AID 1224824).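 Note: cells exposed to compounds for 48 h before reading.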 Particulars: Gen2.2 BPDCN cells; at 45.8 µM (top of the series) unless noted. Put shortly:
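Gen2.2 cells (500/well) in phenol red-free RPMI with 10% FBS were exposed to compounds for 48 h at 37 °C, 5% CO2. Viability was read by CellTiter-Glo luminescence and normalized to DMSO (100%) and 9.2 uM bortezomib (0%).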

A short description of assay [5]: High-throughput drug toxicity screening in the BPDCN cell line Cal-1 (AID 1224825). Particulars: Cal-1 BPDCN cell viability, qHTS; at 45.8 µM (top of the series) unless noted. In outline: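 CellTiter-Glo luminescence after 48 h compound exposure; percent activity scaled with DMSO as 100% and bortezomib (9.2 uM final) as 0%. Cal-1 cells seeded at 500/well in RPMI, 10% FBS, no phenol red.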

Assay [6] is described as follows: qHTS assay for measurement of the activity of small molecule inhibitors on Zika virus induced Caspase-3 activity in human iPSC derived neural progenitor cells (hNPCs) (AID 1224857; active = well fitted inhibition curve with a large enough effect; note: nearly all actives have a fitted effect of over 65% in size; note: potency is the fitted concentration of half-maximal effect). In outline: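 Caspase-3/7 induction by a 6-hour ZIKV infection was quantified with a luminescent Caspase-Glo 3/7 reagent incubated 30 minutes at room temperature. Compounds were preincubated with hNPCs for 1 hour; inhibition was calculated against uninfected and infected control wells.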

Assay [7] in a line: qHTS assay for measurement of the activity of small molecule inhibitors on Zika virus induced Caspase-3 activity in human astrocytoma cells (AID 1224859; active = well fitted inhibition curve with a large enough effect;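 note: plate controls were ZIKV-infected untreated cells for no effect and uninfected cells for full effect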). In outline:
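In SNB-19 cells plated at 250 cells/well and grown 16-20 h, compounds were applied 1 h before ZIKV (2 FFU/cell). Six hours later caspase-3/7 luminescence was recorded.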

Assay [8] can be described thus: qHTS profiling of the MIPE4 collection as inhibitors of Plasmodium falciparum (DD2) proliferation (AID 743345). Particulars: P. falciparum Dd2 in erythrocytes, SYBR Green DNA, 72 h; at 28.5 µM unless noted. Put shortly: as §1
The nature of assay [9]: qHTS Screen of the MIPE 4.0 Collection Against Ewings Sarcoma (RDES) (AID 1259252; active = well fitted inhibition curve with a large enough effect; note: potency is the fitted concentration of half-maximal effect; nearly all actives have a fitted effect of over 35% in size). Put shortly: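 Viability screen: 48 h incubation at 37C, 95% humidity, 5% CO2 with serially titrated compound, followed by CellTiter-Glo readout.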

Inconclusive results are not listed. The source made the active and inactive calls. Unless noted, the rule behind the calls is not given here.

The compound `Cc1cccc2c1CC[C@H](CN1CCC(c3c(Cl)cccc3Cl)CC1)C[C@@H]2O` had a parasite growth, % of DMSO control in assay [1] of 8.94%. In assay [2], the parasite growth, % of control (lower = inhibition) turned out to be 25%. Also, the growth, % of control in assay [3] amounted to 9.19%. Besides, the cell viability, % of control (lower = more cytotoxic) in [4] is 140%. Besides, the viability (% of control) in [5] worked out at 43.1%. The Potency result in [6] and in assay [7] was “inactive” each time.

`C[C@@H]1CC=CC=CC=CC=C[C@@H](O[C@@H]2O[C@H](C)[C@@H](O)[C@H](N)[C@H]2O)C[C@@H]2O[C@](O)(C[C@@H](O)C[C@@H]3O[C@@H]3C=CC(=O)O1)C[C@H](O)[C@@H]2C(=O)O` gave a parasite growth, % of DMSO control in assay [1] of 46.3%. For the same compound, in assay [8], the parasite growth remaining, % of DMSO control (lower = more inhibition) was found to be 67%. Further, in [2], the parasite growth, % of control (lower = inhibition) came out at 59%. Besides, the growth, % of control in assay [3] turned out to be 52.6%. For the same compound, the cell viability, % of control (lower = more cytotoxic) in assay [4] came out at 186%. The viability (% of control) in assay [5] came to 110%. In addition, the Potency result in [6] and in assay [7] was “inactive” throughout.

Turning to `CC(C)(OCc1nn(Cc2ccccc2)c2ccccc12)C(=O)O`, the parasite growth, % of DMSO control in assay [1] worked out at 95.1%. In assay [8], the parasite growth remaining, % of DMSO control (lower = more inhibition) amounted to 101%. The same compound registered a parasite growth, % of control (lower = inhibition) in [2] of 96.9%. In assay [3], this compound gave a growth, % of control of 104%. In addition, the cell viability, % of control (lower = more cytotoxic) in assay [4] was determined as 148%. Further, the viability (% of control) in [5] was found to be 109%. The Potency result in [6] and in assay [7] was “inactive” throughout.

For the compound `CN1[C@H]2CC[C@H]1CC(OC(=O)c1c[nH]c3ccccc13)C2` (stereo partly drawn), in assay [1], the parasite growth, % of DMSO control amounted to 53%. Further, the parasite growth remaining, % of DMSO control (lower = more inhibition) in assay [8] turned out to be 26.8%. For the same compound, the parasite growth, % of control (lower = inhibition) in assay [2] worked out at 19.2%. In assay [3], this compound came in with a growth, % of control of 22%. For the same compound, the cell viability, % of control (lower = more cytotoxic) in [4] was 99%. Moreover, the viability (% of control) in assay [5] turned out to be 111%. For the same compound, the Potency result in [6] and in [7] was “inactive” throughout.

`Cc1cnc(Nc2cccc(CN3CCOCC3)c2)nc1Nc1cccc(S(=O)(=O)NC(C)(C)C)c1`: the parasite growth, % of DMSO control in assay [1] stood at 4.05%. Moreover, the parasite growth, % of control (lower = inhibition) in assay [2] was 17.3%. This compound displayed a growth, % of control in assay [3] of 7.02%. In assay [4], the cell viability, % of control (lower = more cytotoxic) amounted to 14%. Besides, in assay [5], the viability (% of control) was found to be 3.36%. The Potency entry in assay [6] and in assay [7] was “inactive” each time.

Take `O=C(CC12CC3CC(CC(C3)C1)C2)Nc1cccc2nc(NCCNCCO)ccc12`: the parasite growth, % of DMSO control in assay [1] was determined as 4.99%. Moreover, the parasite growth remaining, % of DMSO control (lower = more inhibition) in assay [8] came to 13.2%. Besides, the parasite growth, % of control (lower = inhibition) in [2] is 15.5%. The growth, % of control in [3] came out at 4.24%. In assay [4], the cell viability, % of control (lower = more cytotoxic) came out at 5.97%. Besides, in assay [5], the viability (% of control) was found to be 5.92%. Further, the Potency entry in assay [6] and in assay [7] was “inactive” in each case.

The compound `CNc1nc(Nc2ccc(C(=O)N3CCOCC3)cc2OC)ncc1Cl` returned a parasite growth, % of DMSO control in assay [1] of 69.3%. Further, the parasite growth, % of control (lower = inhibition) in [2] is 56.9%. The growth, % of control in [3] came out at 54.9%. Further, the cell viability, % of control (lower = more cytotoxic) in assay [4] amounted to 103%. Moreover, the viability (% of control) in [5] came to 93.7%. Moreover, the Potency result in [6] and in [7] was “inactive” in each case.

As to `CC[C@@H]([C@H](C)O)n1ncn(-c2ccc(N3CCN(c4ccc(OCC5CO[C@@](Cn6cncn6)(c6ccc(F)cc6F)C5)cc4)CC3)cc2)c1=O` (stereo partly drawn), the parasite growth, % of DMSO control in assay [1] amounted to 6.37%. In addition, in assay [8], the parasite growth remaining, % of DMSO control (lower = more inhibition) stood at 9.01%. The compound further registered a parasite growth, % of control (lower = inhibition) in assay [2] of 20.2%. In addition, the growth, % of control in assay [3] came to 5.52%. Besides, the cell viability, % of control (lower = more cytotoxic) in assay [4] came out at 169%. In [5], the viability (% of control) worked out at 108%. Besides, the Potency entry in assay [6] and in assay [7] was “inactive” in each case.

As to `CCN1CCC(n2cc(CNc3cc(Cl)c4ncc(C#N)c(Nc5ccc(F)c(Cl)c5)c4c3)nn2)CC1`, in assay [8], the parasite growth remaining, % of DMSO control (lower = more inhibition) stood at 12.5%. This compound also had a parasite growth, % of control (lower = inhibition) in assay [2] of 12.3%. The compound also registered a growth, % of control in assay [3] of 7.52%. In assay [4], the cell viability, % of control (lower = more cytotoxic) worked out at 35.5%. In addition, the viability (% of control) in [5] came out at 36.8%. In assay [6], the Potency is 18.7 µM (active). The Potency result in assay [7] was “inactive”.

In turn, `CC(C)CN(C[C@H](O)[C@H](Cc1ccccc1)NC(=O)O[C@H]1CCOC1)S(=O)(=O)c1ccc(N)cc1` returned a parasite growth, % of DMSO control in [1] of 6.57%. For the same compound, the parasite growth remaining, % of DMSO control (lower = more inhibition) in assay [8] was found to be 73.7%. In assay [2], this compound gave a parasite growth, % of control (lower = inhibition) of 56.3%. In addition, the growth, % of control in [3] was determined as 42.8%. The cell viability, % of control (lower = more cytotoxic) in [4] amounted to 149%. Also, the viability (% of control) in [5] worked out at 97.6%. Further, the Potency result in [6] was “inactive”. Besides, the Potency in assay [9] was 16.6 µM (active).

`OC[C@H]1O[C@@H](O[C@H]2[C@@H](O)[C@@](O)(CO)O[C@@H]2CO)[C@H](O)[C@@H](O)[C@@H]1O` yielded a parasite growth, % of DMSO control in assay [1] of 87.6%. In assay [8], the parasite growth remaining, % of DMSO control (lower = more inhibition) is 72.5%. The growth, % of control in [3] is 88%. Further, the cell viability, % of control (lower = more cytotoxic) in assay [4] was 137%. Besides, in [5], the viability (% of control) is 96.1%. In addition, the Potency result in assay [6] and in assay [7] was “inactive” throughout.
